# Source: PubChem BioAssay (NCI)
# About 79,000 compounds went through this panel and 15% of them were active in at least one assay; those are over-represented in the sample as a whole. Unmarked numbers belong to inactive results. Activity calls are given as the source filed them. Cut-off read from the data, not from the text of the source: active = growth inhibition above about 70%; inactive = the rest.
# Tests used:
# [1] = NCI Yeast Anticancer Drug Screen. Data for the rad50 strain (AID 155);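 note: 0% = growth of vehicle-only cultures of the same strain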; details: S. cerevisiae rad50 strain growth inhibition; at 50.0 µM; hits give high values
# Summary of the method: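 Inhibition values express reduced yeast growth in compound-treated cultures relative to vehicle-treated controls.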
# [2] = NCI Yeast Anticancer Drug Screen. Data for the mec2-1 strain (AID 157); details: S. cerevisiae mec2-1 strain, at 50.0 µM, hits give high values
# Summary of the method: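 Readout is yeast growth inhibition, normalised to vehicle-treated controls, in the mec2-1 strain exposed to compound.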
# [3] = NCI Yeast Anticancer Drug Screen. Data for the sgs1 mgt1 strain (AID 161);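 note: 0% = growth of cultures given vehicle only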; details: S. cerevisiae sgs1 mgt1 strain, at 50.0 µM, hits give high values
# Summary of the method: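 This yeast growth screen uses a strain with defined DNA-repair lesions; compound-treated growth is compared with vehicle-treated growth.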
# [4] = NCI Yeast Anticancer Drug Screen. Data for the cln2 rad14 strain (AID 165);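 note: 0% = growth equal to vehicle treated cultures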; details: S. cerevisiae cln2 rad14 strain, at 50.0 µM, hits give high values
# Summary of the method: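 Relative to vehicle controls, growth inhibition of compound-treated cln2 rad14 yeast was recorded.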
# [5] = NCI Yeast Anticancer Drug Screen. Data for the bub3 strain (AID 167); details: S. cerevisiae bub3 mutant strain, at 50.0 µM, hits give high values
# Summary of the method: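 Steps: expose the mutant yeast strain to compound; grow alongside vehicle-treated cultures; measure growth; express inhibition against the vehicle cultures.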
# [6] = NCI Yeast Anticancer Drug Screen. Data for the mlh1 rad18 strain (AID 175); details: S. cerevisiae mlh1 rad18 strain growth inhibition; at 50.0 µM; hits give high values
# Summary of the method: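 Test agents were incubated with a yeast strain of defined genotype (DNA damage repair defect). Inhibition of growth was derived by comparison with vehicle-exposed cultures.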
Structure (SMILES),growth inhibition [1],growth inhibition [2],growth inhibition [3],growth inhibition [4],growth inhibition [5],growth inhibition [6]
CC(C)(CNC(=O)C12CC3CC(CC(C3)C1)C2)NC(=O)C12CC3CC(CC(C3)C1)C2,15.9%,12.5%,14.1%,11.1%,0.85%,27.8%
Cn1cnc2c(Oc3ccc(Cl)cc3)ncnc21,-7.35%,-14.5%,5.25%,8.85%,-22.7%,5.5%
CC(=O)CC(C)(C)S(=O)(=O)c1ccc(C)cc1,4%,-5.05%,24.4%,-26.4%,11.8%,5.05%
Cn1c(=O)c(CC(O)C(Cl)(Cl)Cl)nc2ccccc21 (centres undefined),20.6%,23.6%,3.4%,3.75%,18.9%,31.7%
CC(C)NC(=O)CC(NCc1ccccc1)C(=O)O (centres undefined),5.85%,6.8%,21.1%,9.5%,-6.8%,10.2%
O=C(O)C(CBr)c1ccccc1 (centres undefined),6.7%,7.2%,-0.55%,13.2%,0.05%,0.5%
N#Cc1nnc2cc(-c3ccccc3)nn2c1-c1cccs1,0.6%,-8.6%,15.8%,21.1%,4.1%,6.35%
CCC(C(=O)O)=C1CCCCC1,11.1%,-8.15%,-0.35%,9.15%,5.85%,-3.9%
Cc1[nH]n(C(=N)N)c(=O)c1CCO,-7.15%,11.6%,-18.6%,-6.35%,2%,-50.7%
O=CNc1cc([N+](=O)[O-])ccc1OCc1ccccc1,13.6%,1.6%,-0.75%,4.6%,12.2%,-21.9%
CCCCCCCCC/C=C1\CCC(CN2CCOCC2)C1=O (centres undefined),89% (active),92.8% (active),90.3% (active),89.6% (active),88.8% (active),88% (active)
O=C1c2ccccc2C(=O)C2CC(c3ccccc3)=CCC12 (centres undefined),10.6%,10.1%,-5.8%,-35.6%,52.9%,0.9%
O=C(O)c1cc(=O)c2c([nH]c3ccccc32)s1,-4.9%,-18.7%,-14.6%,5.25%,-14.3%,13.3%
CC1(C)CC(=O)C(C(c2ccccc2)C2C(=O)CC(C)(C)CC2=O)C(=O)C1,4%,-8.9%,1.8%,2.6%,6.5%,7%
COc1cccc(-c2cc(=O)c3cccc(CC(=O)O)c3o2)c1,5.9%,-4.9%,-11.6%,2.85%,-2.35%,-30.9%
CN(C)S(=O)(=O)c1ccc(N)c([N+](=O)[O-])c1,-0.2%,10.7%,-7.75%,-5.05%,7.55%,14.3%
CN1CCCC(CO)C1 (centres undefined),-10.8%,-10.2%,-7.65%,6.95%,7.75%,-5.3%
CC(C)(N)CNCCO,-3.25%,2.05%,-8.9%,-18.1%,-1.7%,0.4%
CCc1ccc(C(=O)O)o1,-9%,-12.1%,-7.35%,7.8%,12.7%,12.3%
